“And” between values parts separate entries of the source, which are not always exact repeats. Equal values may be shown once. Among all 34,000 compounds or so, about 290 (0.85%) showed an effect of 50% or more. This is one part of a sample in which strong results are shown more often than they occur.
Tested on: Plasmodium falciparum
Experiment: Plasmodium falciparum sporozoite viability assay
Assay type: functional, organism-based
Parameters: scale not given: in the data most compounds retested in dose-response had high values

| SMILES | Percent Effect | Percent Effect (10 mM as filed; unlikely as a test dose) |
| --- | --- | --- |
| COc1ccccc1OCCC(=O)N1CCCCC1c1nccs1 (stereo unspecified) | -5.924% |  |
| C[C@@H]1CN(Cc2ccccn2)C[C@]12CCN(Cc1cccnc1)C2=O.O=C(O)C(F)(F)F.O=C(O)C(F)(F)F.O=C(O)C(F)(F)F | -3.791% |  |
| O=C(c1ccc(OCC2CC2)nc1)N1CCCC(n2cccn2)C1 (stereo unspecified) | -19.18% |  |
| Cc1cc(NC(=O)CNC2CCc3nc(C(C)C)nn3C2)no1 (stereo unspecified) | 3.617% |  |
| c1csc(-c2noc(CN3CCCC3Cn3cccn3)n2)c1 (stereo unspecified) |  | -21.92% and -8.385% and -5.28% |
| Cc1nc(N2CCN(C(=O)c3ccccc3)CC2)c2cnn(C)c2n1 | -8.371% |  |
| Cc1cccc(CNC2CCCc3c2cnn3C)c1.Cl (stereo unspecified) | -1.28% |  |
| Cc1cccc(CN2CCC(c3csc4nccn34)CC2)n1.O=CO | 3.885% |  |
| NC(=O)C1CCN(c2ccc3cc(Br)ccc3n2)C1 (stereo unspecified) |  | -42.56% and -39.12% |
| COC(=O)CCCNC(=O)N1CCc2c([nH]c3ccc(Cl)cc23)C1 |  | 80.07% and 78.06% |
| Cc1cccc(CN2CCn3c(COc4ncccn4)nnc3C2)n1 | -3.893% |  |
| CN(Cc1ccccc1)C(=O)CCNc1ncccc1C#N | -0.1304% |  |
| COc1cccc(Nc2nc(C3CCCNC3)c3sc(C)c(C)n23)c1.Cl (stereo unspecified) |  | 4.856% and 5.657% and 12.75% |
| Cn1ncc(NCc2cccc(F)c2)c(Cl)c1=O | 2.958% |  |
| COc1ccccc1-n1cc(C(=O)NCCCn2nc(C)nc2C)cn1 | 3.022% |  |
| Cc1ccc(N2CCCC(NCC3=Cc4ccccc4OC3)C2)nn1 (stereo unspecified) | 9.337% |  |
| Cl.c1ccc(-c2cc(CNCCCC3CCOC3)c3nnnn3c2)cc1 (stereo unspecified) | -4.775% |  |
| CCn1cc(NC(=O)NCC(c2ccc(OC)cc2)N(C)C)cn1 (stereo unspecified) |  | 43.93% and 35.12% and 56.29% |
| O=C(Nc1ccc(N2CCCC2)nc1)N1CCc2sccc2C1 |  | -10.47% and -0.9103% and 2.706% |
| COc1ncnc(N(C)C)c1NC(=O)c1cscc1C | -11.09% |  |
| CN(C)CCCn1cnc2cc(NC(=O)c3n[nH]c4c3CCC4)ccc21 |  | -35.39% and -25.92% |
| CC[C@@H](C)[C@@H](N)C(=O)Nc1cccc(-c2cnc(N(C)CCO)nc2)c1 | 4.657% |  |
| CCOc1ccc(Cl)cc1CCNC(=O)Cn1nc(C)ccc1=O | -8.218% |  |
| CN(C)C(=O)NC1COC2(CCN(Cc3ccccc3)CC2)C1.O=C(O)C(F)(F)F (stereo unspecified) |  | -6.642% and -9.604% and -2.422% |

| SMILES | Percent Effect | Percent Effect (10 mM as filed; unlikely as a test dose) |
| --- | --- | --- |
| Cc1nccn1C1CCCN(C(=O)CCCNc2ncccn2)C1 (stereo unspecified) | 3.922% |  |
| Cn1cc(CCC(=O)NS(=O)(=O)N2CCCc3ccccc32)cn1 |  | 95.69% and 93.95% and 93.94% |
| CC(C)Oc1ccc(CNC(=O)NCC(C)(C)C(N)=O)cc1F | -18.14% |  |
| CC(C)N1c2sc(-c3ccsc3)nc2CC1C(=O)NC1CC1 (stereo unspecified) |  | 76.28% and 81.46% |
| Cc1nnc2n1CCN(C(=O)c1cc(C)n(-c3ccccc3)c1C)C2 |  | 80.6% and 90.57% and 75.3% |
| CCN(C(=O)c1cnc(-c2ccc3c(c2)OCO3)s1)C1CC1 |  | -15.93% and -34.81% |
| OCC(CO)N1CCCC(Cc2cnc(Nc3ccccn3)cn2)C1 (stereo unspecified) | 3.086% |  |
| Cc1ccnc(NC(=O)C2(n3cnnn3)CCCCC2)c1 | -7.357% |  |
| CN(C)C(=O)CN1CC[C@]2(CN(CC3CC3)C[C@H]2c2ccccc2)C1=O.O=C(O)C(F)(F)F | 2.654% |  |
| CN(C)CC(=O)N1CCC2(CC1)COc1ccccc1S(=O)(=O)N(C)C2 | -1.316% |  |
| CC(C)C(=O)N1CCN(Cc2csc(-c3ncccn3)n2)CC1 |  | 77.28% and 53.85% and 54.68% |
| CC(C)(C)c1ncc(C(=O)NCCSc2ccccn2)c(O)n1 |  | 98% and 98.19% |
| COc1ccc(CN(C)c2ccc(-c3nccn3C)nn2)cc1OC |  | 63.95% and 77.57% |
| Cc1nn(C)cc1CN1CCC(c2ncc(Cl)cc2S(C)(=O)=O)CC1 | 3.927% |  |
| CC(Cn1ccnc1)NC(=O)C1(c2ccc(F)cc2)CCCC1 (stereo unspecified) | 23.02% |  |
| Cc1ccnc(NC(=O)c2ccc(-n3ncc(C#N)c3N)cc2)c1 | 11.53% |  |
| CSCC[C@H](N)c1nnc(SCc2cc(C)ccc2C)o1.Cl | -8.516% |  |
| COCCN(C(=O)c1cnccn1)c1nc2c(s1)CCc1c-2cnn1C | -10.14% |  |
| Cc1cnn(CCNCc2c(C(C)C)nn(C)c2Cl)c1 | -5.882% |  |
| Cc1nc(-c2nc(C(=O)N3CCOCC3)c3ccccn23)cn1C(C)C |  | 54.88% and 55.7% |
| CCCNCc1ccc(OCc2ccc3c(c2)OCCO3)cc1.Cl |  | -30.54% and -21.42% |
| COc1cc(N2C[C@@H]3COC[C@]3(COCc3ccccn3)C2)ncn1.O=C(O)C(F)(F)F.O=C(O)C(F)(F)F | 7.967% |  |
| CCCc1nnc(NC(=O)N2CCCC(NC(C)=O)C2)s1 (stereo unspecified) |  | 54.93% and 67.74% |
| Clc1ccc2nc(N3CCC(NCCCC4CCOC4)CC3)sc2c1 (stereo unspecified) |  | 74.93% and 78.72% |

| SMILES | Percent Effect | Percent Effect (10 mM as filed; unlikely as a test dose) |
| --- | --- | --- |
| CN(C)c1ccc(C(=O)N2CCC(c3cc4ncccc4[nH]3)CC2)cc1 | -1.989% |  |
| COc1cccc2ccn(CC(=O)NCC(C)C)c12 |  | 1.134% and -1.268% |
| Cc1cccc(Nc2cc(C3CCCN(CC(N)=O)C3)ccn2)n1.O=CO.O=CO (stereo unspecified) |  | 98.38% and 92.39% and 79.92% |
| Cc1ccc(CN2C[C@@H]3COC[C@H](C(=O)N4CCCCO4)[C@@H]3C2)o1.O=C(O)C(F)(F)F |  | -11.42% and -12.39% and -13.97% |
| O=C(Cn1cc(Cl)cn1)Nc1ccc2c(c1)OCCCO2 |  | -49.11% and -46.89% |
| OCC1CCCN1c1cc(NCCNc2cccnn2)ncn1 (stereo unspecified) |  | 9.971% and -4.087% |
| CC(C)c1n[nH]c(C2CN(C(=O)c3cn4ccccc4n3)CCO2)n1 (stereo unspecified) | -4.937% |  |
| CC(C)(C)n1ncc2c(=O)n(CC(=O)NCc3ccccc3)cnc21 |  | 92.95% and 84.04% |
| C[C@H](NS(C)(=O)=O)C(=O)NCc1cc(-c2ccco2)n[nH]1 | -6.52% |  |
| N#Cc1c(SCCN2CCCCC2)sc2c(O)cc(O)nc12 | 19.81% |  |
| O=C(c1cn(-c2cccc(Cl)c2F)nn1)N1CCCSCC1 |  | -42.82% and -45.17% |
| Cc1ccc(-c2nccn2-c2ccc(OC3CCN(C)CC3)cc2)o1 |  | 49.42% and 35.94% |
| NCCO[C@H]1C[C@@H](O)C12CCN(C(=O)CCOc1ccccc1)CC2 |  | 3.322% and 1.71% |
| CCc1cc(O)nc(C2CCCN2C(=O)c2cc(CC)on2)n1 (stereo unspecified) | 0.3331% |  |
| Cc1nccc([C@@H]2C[C@H]3CN(S(=O)(=O)c4ccccc4)C[C@H]3O2)n1 | -0.614% |  |
| c1ccc2oc(CN3CCCC3Cn3cncn3)nc2c1 (stereo unspecified) | 3.888% |  |
| Cc1csc(CNCC(C)c2nc3ccccc3o2)n1 (stereo unspecified) | 10.3% |  |
| Cc1cc(CN2CCC3(CC2)C(=O)NCCN3CC2CC2)oc1C | -0.5945% |  |
| COC(=O)c1cccn1C1CCN(Cc2nc3ccccc3o2)CC1 | -2.498% |  |
| CN(CCc1ccccc1)Cc1c(C2CCNCC2)[nH]c2ncccc12.Cl | -0.2567% |  |
| CCCc1cc(CNC2CCN(c3nc4ccccc4s3)CC2)on1 |  | 84.7% and 90.12% |
| Cc1nc(C)c(CNC(=O)N2CCc3ccccc3C2CO)s1 (stereo unspecified) | -12.91% |  |
| COc1ccc(-c2cnc(N(C)C)nc2C2CN(C(C)=O)CCO2)cc1 (stereo unspecified) | 14.8% |  |
| CCc1nc(-c2cccc(C(=O)O)c2)no1 | 7.751% |  |

| SMILES | Percent Effect | Percent Effect (10 mM as filed; unlikely as a test dose) |
| --- | --- | --- |
| FC(F)(F)Oc1ccc(-c2noc([C@@H]3Cc4nc[nH]c4CN3)n2)cc1 |  | 93.02% and 93.75% |
| Cc1cc(CC2COCCN(CCc3ccccc3)C2)ncn1 (stereo unspecified) | 5.745% |  |
| O=C1NC(=O)c2c3c(nc(O)c21)CCCC3 |  | -19.04% and -16.96% and 3.732% |
| Cn1nccc1CNC(=O)CCn1nc(C(F)(F)F)c(Cl)c1C1CC1 | 10.43% |  |
| CC(C)NC(=O)CC1CC2(CCN(CC3CC3)CC2)Oc2ccccc21.O=C(O)C(F)(F)F (stereo unspecified) | 11.82% |  |
| CC(C)OC(=O)N1CCC(Cc2ccc(C(=O)O)cc2)C1 (stereo unspecified) | 5.074% |  |
| COc1ccc(CN2CCO[C@H]3CN(C(=O)C4CC4)CC[C@H]3C2=O)cc1 | -7.815% |  |
| c1ccc(OCCN2CCC(c3cnccn3)CC2)cc1 | 9.194% |  |
| COc1ccc2cc(C(=O)N3CCCC3Cn3cc(C)cn3)[nH]c2c1 (stereo unspecified) | -1.066% |  |
| CN1CC(=O)N(c2cccc(F)c2)CC12CCN(CC1CC1)C2.O=C(O)C(F)(F)F.O=C(O)C(F)(F)F (stereo unspecified) | -25.37% |  |
| COc1c(C2CCCN2CC(=O)Nc2nc(C)cs2)c(C)nn1C (stereo unspecified) | -5.597% |  |
| Cc1nc(CN(C)Cc2cc3c(cc2OC(F)F)OCO3)cs1 |  | -8.742% and -16.17% |
| CCn1ncc2c1CCCC2NCc1csc(COC)n1 (stereo unspecified) |  | -19.65% and -19.45% |
| CCc1n[nH]c(C2CN(Cc3nnc(C4CC4)o3)CCO2)n1 (stereo unspecified) | 4.502% |  |
| Cn1cnnc1C1CCN(C(=O)CCCOc2ccccc2F)CC1 |  | 83.01% and 69.05% and 60.83% |
| COCCN1CCCC1c1ccnc(-c2ccccc2)n1 (stereo unspecified) | 6.777% |  |
| CNC(=O)CCNC(=O)CCc1c(C)nc2cc(O)nn2c1C | 8.263% |  |
| Cc1cc(OCCC(=O)NCc2ccc(F)cc2)nnc1C | 1.961% |  |
| CN1CCN(C(=O)[C@H]2C[C@H]3[C@H](CCN3Cc3nccs3)O2)CC1 | 0.9025% |  |
| CCc1n[nH]c(C(=O)NCCn2nccc2C)c1C |  | 28.41% and 66.23% and 77.05% |
| CC(c1ccncn1)N(C)Cc1cc2cc3c(cc2[nH]c1=O)OCO3 (stereo unspecified) |  | 36.77% and 42.23% and 61.28% |
| Cc1ccn(CCC(=O)N2CCCC(Cc3cccnc3)C2)n1 (stereo unspecified) | 1.172% |  |
| Cc1nc(C)n(CC2CCCN2Cc2nc(-c3ccco3)no2)n1 (stereo unspecified) |  | -0.3641% and 0.04429% and -1.23% |
| CC(CCc1ccccc1)N1CCC(C(=O)Nc2cnccn2)CC1 (stereo unspecified) | -2.997% |  |

Reference: ChEMBL document CHEMBL3988442, “University of Dundee, Small-Polar-MMV Screening Library” (2021)
